Measured values as given in ChEMBL document CHEMBL1201862, “PubChem BioAssay data set” (2004).
The campaign covered roughly 300,000 compounds. About 3,700 (1.2%) were called active. Roughly 20% stayed inconclusive and do not appear here. The calls are words filed in the database; no cut-off is given here. This excerpt belongs to a sample that is enriched for actives.

Tested on: HEK293
Test: qHTS for Inhibitors of binding or entry into cells for Lassa Virus. [Related pubchem assays (depositor defined):AID463114, AID540249]
Format: functional, Homo sapiens
Settings: read-out: Potency

Row | Compound | AC50
1 | C[C@@H]1O[C@@H](O[C@H]2C[C@@H](O)[C@]3(CO)[C@H]4[C@H](O)C[C@]5(C)[C@@H]([C@@H]6COC(=O)C6)CC[C@]5(O)[C@@H]4CC[C@]3(O)C2)[C@H](O)[C@H](O)[C@H]1O [DIHYDROOUABAIN] | 1580 nM (active)
